Screens from PubChem BioAssay.
ATXN2 expr inh – reduces ATXN2 reporter expression in HEK-293 cells; HEK-293 ATXN2-luciferase reporter, luminescence, 24 h; Potency, µM (titrated, usually from 57 µM), usual class: inhibitors; 360,000 tested, 0.72% active; note: nearly all actives have a fitted effect of over 55% in size
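ATXN2-luciferase reporter cells (luciferase flanked by upstream and downstream ATXN2 gene portions) were treated 24 h at 37 °C with compounds at up to 57 uM. SteadyGlo luminescence gave expression; GF-AFC fluorescence gave viability.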
DT40 TDP1 no CPT – qHTS for Inhibitors of human tyrosyl-DNA phosphodiesterase 1 (TDP1): qHTS in cells in absence of CPT; DT40 Tdp1-/- hTDP1 cells, no CPT, ATP luminescence, 48 h; Potency, µM (series often up to 46.2 µM), actives largely listed as inhibitors; 420,000 tested, 15% active; AID 686978, 2013; note: nearly all actives have a fitted effect of over 55% in size
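Stably hTDP1-transfected Tdp1-null chicken DT40 cells were treated with library compounds minus camptothecin and grown for at least 48 hr at 37 °C, after which cellular ATP was quantified by luminescence.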
TGFb SMAD3 inh – blocks TGF-b signaling. HepG2 CAGA-GFP TGF-b/SMAD3 reporter, GFP fluorescence, 18 h; TGF-beta stimulated, 500 pg/mL final. Potency, µM (doses to about 46.1 µM), hits mostly inhibitors. 410,000 tested, 1.2% active; note: nearly all actives have a fitted effect of over 65% in size
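First, reporter cells (HEPG2 CAGA-GFP) rested 2 h at 37 degrees C. Next, compounds were pinned in and TGF-beta added to 500 pg/mL final. After 18 h, GFP was imaged per cell and summed per well.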
TDP1 cell CPT – growth inhibition of DT40 Tdp1-/-;hTDP1 cells with camptothecin (screen for TDP1 inhibitors). chicken DT40 Tdp1-/-;hTDP1 cells + 20 nM CPT, ATP luminescence, 48 h. Potency, µM (highest dose often 46.2 µM), most hits filed as inhibitors. 420,000 tested, 12% active; note: nearly all actives have a fitted effect of over 55% in size
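Chicken DT40 Tdp1-/- cells complemented with human TDP1, 400 cells/well, exposed to compounds plus 20 nM camptothecin for at least 48 h at 37 C; viability read as ATP content by CellTiter-Glo luminescence.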
ATXN viability – cell viability loss in ATXN counter-screen; Potency, µM (doses to about 56.7 µM), usual class: cytotoxic; S2 cells (HEK-293 line with an ATXN2-luciferase reporter) viability, CellTiter-Fluor protease fluorescence, 24 h; 400,000 tested, 0.49% active; note: nearly all actives have a fitted effect of over 40% in size
HepG2 tox – kills HepG2 cells in TGF-b inhibitor counter-screen. HepG2 CAGA-GFP viability, ATP luminescence, 18 h. Potency, µM (doses to about 46.1 µM), hits mostly cytotoxic. 410,000 tested, 0.76% active. AID 588856
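HepG2 CAGA-GFP cells (1000/well, DMEM with 1% FBS) received compound, then TGF-beta at 500 pg/mL final, and were incubated 18 hours at 37 degrees C. Viability was read by CellTiter-Glo luminescence. Media-only wells were set as complete cell-killing and DMSO as no toxicity.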
A number is an active result; [ ] = dose if it differs, or a comment. Sampled rows, rich in hits. Any-hit rate of the full collection: about 17%. Calls come from the whole dose curve; as a rule, active = well fitted curve in the direction sought with a large enough effect; inconclusive = small, poorly fitted or top-dose-only effect, or another doubt; inactive = no such curve, though single readings can be large; an effect the other way counts as inactive or inconclusive.

What do the screens show for `CC1Cc2ccccc2N1C(=O)COC(=O)CCc1nc2ccccc2c(=O)[nH]1` (centres undefined)?
ATXN2 expr inh: inactive; DT40 TDP1 no CPT: 18µM; TGFb SMAD3 inh: inactive; TDP1 cell CPT: 29µM; ATXN viability: inactive; HepG2 tox: inactive

Results for CCOc1ccccc1C=NNC(=O)c1cccc2ccccc12 ?
ATXN2 expr inh: inactive; DT40 TDP1 no CPT: inactive; TGFb SMAD3 inh: inactive; TDP1 cell CPT: inactive; ATXN viability: inactive; HepG2 tox: inactive

How did CCN(CC)P(=O)(Nc1ccccc1Br)c1ccc(N(C)C)cc1NC(=O)c1ccco1 (centres undefined) do in these assays?
ATXN2 expr inh: inactive; DT40 TDP1 no CPT: 23.1µM; TGFb SMAD3 inh: inactive; TDP1 cell CPT: 29.1µM; ATXN viability: inactive; HepG2 tox: inactive

Results for O=C(NCC1CCCO1)C1CCN(C2CCN(CCCC3CCCC3)CC2)CC1 (centres undefined) ?
ATXN2 expr inh: inactive; DT40 TDP1 no CPT: 23.1µM; TGFb SMAD3 inh: inactive; TDP1 cell CPT: 14.6µM; ATXN viability: inactive; HepG2 tox: inactive

What do the screens show for `Fc1ccc(N=c2ssnc2Cl)c(F)c1`?
ATXN2 expr inh: inactive; DT40 TDP1 no CPT: 9.2µM; TGFb SMAD3 inh: inactive; TDP1 cell CPT: 7.31µM; ATXN viability: inactive; HepG2 tox: inactive

What do the screens show for `O=c1[nH]cnc2scc(-c3ccc(Br)cc3)c12`?
ATXN2 expr inh: inactive; DT40 TDP1 no CPT: inconclusive; TGFb SMAD3 inh: inactive; TDP1 cell CPT: inactive; ATXN viability: inactive; HepG2 tox: inactive

Results for O=C1NC(=Nc2cccnc2)S/C1=C\c1cccc(F)c1 ?
ATXN2 expr inh: inactive; DT40 TDP1 no CPT: 13µM; TGFb SMAD3 inh: inactive; TDP1 cell CPT: inconclusive; ATXN viability: inactive; HepG2 tox: inactive

Results for Cc1ccc(NC(=O)CSC2=NCCN2)cc1 ?
ATXN2 expr inh: inactive; DT40 TDP1 no CPT: 18.4µM; TGFb SMAD3 inh: inactive; TDP1 cell CPT: 23.1µM; ATXN viability: inactive; HepG2 tox: inactive

What do the screens show for `COc1ccc(NC2CCCN(C(=O)C3(C)CCCCC3)C2)cc1OC` (centres undefined)?
ATXN2 expr inh: inactive; DT40 TDP1 no CPT: inconclusive; TGFb SMAD3 inh: inactive; TDP1 cell CPT: inconclusive; ATXN viability: inactive; HepG2 tox: inactive

Results for CCCc1nn2c(=O)cc(COC(=O)c3ccc(NC(=O)c4cccs4)cc3)nc2s1 ?
DT40 TDP1 no CPT: 20.6µM; TGFb SMAD3 inh: 11.2µM; TDP1 cell CPT: inconclusive; HepG2 tox: inactive

How did COc1cccc(CN2CCOc3ccc(CN4C[C@@H](C)O[C@@H](C)C4)cc3C2)c1OC do in these assays?
DT40 TDP1 no CPT: inactive; TDP1 cell CPT: inactive; ATXN viability: inactive

How did O=c1[nH]c(NC2CCN(S(=O)(=O)c3ccccc3C(F)(F)F)CC2)nc2c1CCCC2 do in these assays?
ATXN2 expr inh: inconclusive; DT40 TDP1 no CPT: 7.31µM; TGFb SMAD3 inh: inconclusive; TDP1 cell CPT: 6.51µM; ATXN viability: inactive; HepG2 tox: inactive

How did O=C(Nc1cccc(S(=O)(=O)N2CCCCC2)c1)C1CC(=O)N(Cc2ccccc2)C1 (centres undefined) do in these assays?
ATXN2 expr inh: inactive; DT40 TDP1 no CPT: inactive; TGFb SMAD3 inh: inactive; TDP1 cell CPT: inconclusive; ATXN viability: inactive; HepG2 tox: inactive

Results for Cc1ccc(S(=O)(=O)N2C[C@H]3N(C(=O)OC(C)C)N(C(=O)OC(C)C)C[C@H](OC(=O)NCc4ccccc4F)[C@@]3(O)C2)cc1 ?
ATXN2 expr inh: inactive; DT40 TDP1 no CPT: 23µM; TGFb SMAD3 inh: inactive; TDP1 cell CPT: inconclusive; ATXN viability: inconclusive; HepG2 tox: inactive

How did O=C(CSc1ccc(F)cc1)N1CCOCC1 do in these assays?
DT40 TDP1 no CPT: inactive; TGFb SMAD3 inh: inactive; TDP1 cell CPT: inactive; ATXN viability: inactive; HepG2 tox: inactive

What do the screens show for `COc1ccc(S(=O)(=O)N2CCCCCC2)cc1C(=O)N(C)CCOc1ccc(Cl)cc1`?
ATXN2 expr inh: inconclusive; DT40 TDP1 no CPT: 21µM; TGFb SMAD3 inh: inactive; TDP1 cell CPT: 21µM; ATXN viability: inconclusive; HepG2 tox: inactive

How did COc1ccccc1C=NNc1ccc([N+](=O)[O-])cn1 do in these assays?
ATXN2 expr inh: inactive; DT40 TDP1 no CPT: inactive; TGFb SMAD3 inh: inactive; TDP1 cell CPT: inactive; ATXN viability: inactive; HepG2 tox: inactive

How did O=C(COC(=O)/C=C/c1ccc(F)cc1)NCc1ccco1 do in these assays?
ATXN2 expr inh: inactive; DT40 TDP1 no CPT: inactive; TGFb SMAD3 inh: inactive; TDP1 cell CPT: inactive; ATXN viability: inactive; HepG2 tox: inactive

Results for CCC(CC)C(=O)N1CC(=O)Nc2ccc(F)cc2C1c1ccc(F)cc1 (centres undefined) ?
ATXN2 expr inh: inactive; DT40 TDP1 no CPT: inconclusive; TGFb SMAD3 inh: inconclusive; TDP1 cell CPT: inactive; ATXN viability: inconclusive; HepG2 tox: inactive

How did COc1cccc(C(=O)N(Cc2ccco2)c2ccccn2)c1 do in these assays?
ATXN2 expr inh: inactive; DT40 TDP1 no CPT: inconclusive; TGFb SMAD3 inh: inactive; TDP1 cell CPT: inconclusive; ATXN viability: inactive; HepG2 tox: inactive

Results for O=C(CN(C(=O)c1ccccc1)N1C(=O)CCC1=O)c1cccs1 ?
ATXN2 expr inh: inactive; DT40 TDP1 no CPT: inactive; TGFb SMAD3 inh: inactive; TDP1 cell CPT: inactive; ATXN viability: inactive; HepG2 tox: inactive

How did c1ccc(-c2nc3ccccc3c3nc4ccccc4n23)cc1 do in these assays?
ATXN2 expr inh: inactive; DT40 TDP1 no CPT: inactive; TGFb SMAD3 inh: inactive; TDP1 cell CPT: inactive; ATXN viability: inactive; HepG2 tox: inactive

What do the screens show for `CCc1ccc(C(=O)COC(=O)C2=NN(c3ccccc3)C(=O)CC2)cc1`?
ATXN2 expr inh: inactive; DT40 TDP1 no CPT: inactive; TGFb SMAD3 inh: inactive; TDP1 cell CPT: inactive; ATXN viability: inactive; HepG2 tox: inactive

Results for COc1ccccc1C(=O)Nc1ccnn1C1CCN(C2CCCCC2)CC1 ?
DT40 TDP1 no CPT: inactive; TGFb SMAD3 inh: inactive; TDP1 cell CPT: inactive; ATXN viability: inactive; HepG2 tox: inactive

What do the screens show for `O=[N+]([O-])c1cccc(N/N=C/c2cc([N+](=O)[O-])ccc2O)c1`?
ATXN2 expr inh: inactive[11.3 µM]; DT40 TDP1 no CPT: inconclusive; TGFb SMAD3 inh: inactive; TDP1 cell CPT: inactive; ATXN viability: inactive; HepG2 tox: inactive

How did O=C(NCc1ccco1)c1ccc2c(c1)N(Cc1ccccc1)C(=O)c1ccccc1S2(=O)=O do in these assays?
DT40 TDP1 no CPT: inconclusive; TDP1 cell CPT: inconclusive; HepG2 tox: inactive

Results for COc1ccc(C(=O)Nc2ccc3oc(-c4ccc5ccccc5c4)nc3c2)cc1Br ?
DT40 TDP1 no CPT: 18µM; TGFb SMAD3 inh: inactive; TDP1 cell CPT: 18µM; HepG2 tox: inactive

What do the screens show for `O=C(NN1CC(C(=O)OCc2ccc(Cl)cc2Cl)CC1=O)c1ccccc1` (centres undefined)?
ATXN2 expr inh: inactive; DT40 TDP1 no CPT: inactive; TGFb SMAD3 inh: inactive; TDP1 cell CPT: inactive; ATXN viability: inactive; HepG2 tox: inactive

Results for COc1ccc(NC(=O)CCc2c(C)nn(-c3ccc(N4CCCC4)nn3)c2C)cc1Cl ?
DT40 TDP1 no CPT: 16µM; TGFb SMAD3 inh: inconclusive; TDP1 cell CPT: inconclusive; HepG2 tox: inactive

Results for O=C(NC(=S)Nc1ccccc1N1CCCCC1)c1ccccc1 ?
DT40 TDP1 no CPT: 26µM; TGFb SMAD3 inh: inconclusive; TDP1 cell CPT: inconclusive; ATXN viability: inactive; HepG2 tox: inactive
